GC-A act – GC-A stimulated cGMP production enhancers – HEK293 GC-A cells, cGMP TR-FRET, EC30 ANP, primary screen. activation, % at 10 µM. 0% at EC30 ANP, 100% saturating ANP. actives 0.14% (n = 370,000); in the data active = activation above about 40%
NPR2 activator – human GC-B receptor activators, primary screen, HEK293 GC-B cells, cGMP TR-FRET, EC30 CNP; Atrial natriuretic peptide receptor 2 (Homo sapiens), P20594; 0% at EC30 CNP, 100% saturating CNP; activation, % at 10 µM; actives 0.11% (n = 370,000);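 active = activation at 10 µM reaching about 35% in either raw or pattern-adjusted values, limit read from the data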
Neddylation inh – inhibitors of cullin neddylation, primary screen, biochemical, TR-FRET, uHTS, NAE and Ubc12; actives 0.58% (n = 360,000); inhibition, % at 25 µM; NEDD8-conjugating enzyme Ubc12 (Homo sapiens) + NEDD8-activating enzyme E1 regulatory …; in the data active = inhibition above about 36%
Target sequence (P61081 whole entry, looked up): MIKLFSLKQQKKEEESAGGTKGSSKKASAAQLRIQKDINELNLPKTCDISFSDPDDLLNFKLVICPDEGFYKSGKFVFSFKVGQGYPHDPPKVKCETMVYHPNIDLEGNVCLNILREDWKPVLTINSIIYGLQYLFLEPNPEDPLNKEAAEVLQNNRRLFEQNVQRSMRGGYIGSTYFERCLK
Target sequence (Q13564 whole entry, looked up): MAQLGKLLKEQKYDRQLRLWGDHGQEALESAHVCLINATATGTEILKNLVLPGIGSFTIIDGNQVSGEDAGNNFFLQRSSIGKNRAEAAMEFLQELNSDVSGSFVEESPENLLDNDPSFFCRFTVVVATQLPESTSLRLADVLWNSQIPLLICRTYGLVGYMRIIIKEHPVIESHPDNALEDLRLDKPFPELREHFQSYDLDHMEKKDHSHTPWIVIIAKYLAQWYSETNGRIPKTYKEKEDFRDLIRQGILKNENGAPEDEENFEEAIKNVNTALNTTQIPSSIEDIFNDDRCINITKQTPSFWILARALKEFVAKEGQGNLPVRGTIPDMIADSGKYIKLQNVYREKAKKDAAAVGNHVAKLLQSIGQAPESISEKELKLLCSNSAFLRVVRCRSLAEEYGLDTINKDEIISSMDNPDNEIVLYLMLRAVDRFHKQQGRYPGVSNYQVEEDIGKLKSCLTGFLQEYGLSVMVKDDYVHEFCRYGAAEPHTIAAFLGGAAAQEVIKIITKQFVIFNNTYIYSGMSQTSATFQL
APOBEC3A inh – APOBEC3A ssDNA deaminase inhibitors, primary screen, selectivity assay for APOBEC3G inhibitor project, biochemical, FAM/TAMRA oligo cleavage fluorescence; actives 0.41% (n = 330,000); DNA dC->dU-editing enzyme APOBEC-3A (Homo sapiens), P31941; recombinant A3A, FAM/TAMRA ssDNA deamination fluorescence; inhibition, % at 20 µM;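 active = at least 40% inhibition at 20 µM here, with at most 30% in a related deaminase screen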;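 also: plate controls were A3A with DMSO for no effect and wells lacking A3A enzyme for full effect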
PfG6PD inh – PfG6PD enzyme inhibitors, primary screen, biochemical, fluorescence intensity, uHTS | PfGluPho enzyme, NADPH resazurin-diaphorase fluorescence | inhibition, % at 20 µM | actives 0.78% (n = 350,000) | AID 504690, 2011;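 active = inhibition reaching at least a set limit at 20 µM in the primary screen, cut at about 59% in these data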;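 also: 0% = DMSO wells with substrate and 100% = DMSO wells lacking glucose-6-phosphate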
A3G deaminase – APOBEC3G DNA deaminase inhibitors, primary screen, biochemical, fluorescence, single-stranded DNA substrate, uHTS; inhibition, % at 20 µM; recombinant A3G, ssDNA deamination FAM/TAMRA fluorescence; actives 0.28% (n = 330,000); AID 493012, 2011; DNA dC->dU-editing enzyme APOBEC-3G (Homo sapiens), Q9HC16;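 active = inhibition of at least 40% at 20 µM, with no more than 30% in the related APOBEC3A deaminase screen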;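 also: plate controls were DMSO wells with A3G for no effect and wells lacking A3G enzyme for full effect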
PfGluPho conf – PfG6PD inhibitors, hit retest, confirmation, biochemical, fluorescence intensity, single concentration | shares compounds with PfG6PD inh | recombinant PfGluPho, NADPH-diaphorase-resazurin fluorescence | inhibition, % at 20 µM | actives 34% (n = 2,400) | AID 504753, 2011;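 active = inhibition of at least 50% at 20 µM in any single replicate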;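 also: 0% = DMSO with substrate and 100% = DMSO lacking glucose-6-phosphate substrate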
Diaphorase 10uM – diaphorase inhibitors and chemical oxidizers, confirmation, counter-screen for P. falciparum G6PD inhibitor project, biochemical, fluorescence intensity, 10 µM NADPH. actives 39% (n = 820). AID 504862, 2011. diaphorase-coupled resazurin reduction, NADPH 10 uM. shares compounds with PfG6PD inh. inhibition, % at 20 µM;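 active = average inhibition reaching 50% or more with the compound at 20 µM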;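 also: resorufin red fluorescence formed as diaphorase reduces resazurin using NADPH; 0% = DMSO with enzyme and 100% = DMSO without enzyme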
Diaph ctr 30uM – diaphorase inhibitors and chemical oxidizers, confirmation, counter-screen for P. falciparum G6PD inhibitor project, biochemical, fluorescence intensity, 30 µM NADPH; shares compounds with PfG6PD inh; Diaphorase/resazurin coupled assay, resorufin fluorescence; inhibition, % at 20 µM; actives 29% (n = 820);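 active = inhibition averaging 50% or more, tested at 20 µM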;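 also: 0% = DMSO with enzyme and 100% = DMSO wells lacking diaphorase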
An asterisk follows results filed as active; x = no result shown. Rows were chosen to be rich in hits. Some 2% of all compounds tested hit in one or more screens of this group.

SMILES | GC-A act | NPR2 activator | Neddylation inh | APOBEC3A inh | PfG6PD inh | A3G deaminase | PfGluPho conf | others
Nc1ncnc2c1ncn2[C@@H]1O[C@H](C(=O)N[C@@H](CCc2ccccc2)C(=O)N2CCN(CC(=O)N3CCCC3)CC2)[C@@H](O)[C@H]1O | 2.9 | 3.0 | x | x | x | x | x
COc1cc(/C=N/N2CCN(C3c4ccccc4-c4ccccc43)CC2)cc(OC)c1O | -3.0 | -0.6 | 0.4 | 0.6 | 75.8* | 4.5 | 16.8
O=C1C=CC(=O)c2c(O)c(N3CCN(CCOCCO)CC3)c(Br)c(O)c21 | -0.2 | -8.6 | -14.4 | x | 115.2* | x | 87.1* | Diaphorase 10uM=61.0*;Diaph ctr 30uM=53.2*
Cc1ccc(-c2cc(-c3nnc(SCC(=O)Nc4ccccc4-c4ccccc4)n3N)[nH]n2)cc1 | 0.8 | -5.8 | x | x | x | x | x
O=c1[nH]c2cc3c(cc2cc1CN(Cc1cccnc1)Cc1nnnn1Cc1ccco1)OCCO3 | -3.0 | -4.8 | 33.0 | 60.5 | 27.2 | 55.6 | x
COC(=O)[C@H](CC(C)C)N(Cc1cn(Cc2ccc(C)cc2)nn1)S(=O)(=O)c1ccc(F)cc1Br | 2.4 | 3.7 | x | x | x | x | x
O=C(Nc1ccc2c(c1)Cc1ccccc1-2)NC1CCCCN(Cc2cccc(Cl)c2)C1=O (stereo unspecified) | 0.9 | -8.7 | x | x | x | x | x
CC(=O)c1ccc(NC(=O)C2Cc3ccccc3CN2C(=O)c2ccccc2)cc1 (stereo unspecified) | -5.4 | -0.6 | -11.5 | -1.2 | 67.9* | -5.4 | 37.3
O=C(NC1CCC1)c1ccc(C#CC2CC2)c[n+]1[O-] | 3.8 | 6.8 | x | x | x | x | x
Fc1ccccc1-n1cn[nH]c1=S | 2.2 | 1.9 | -3.3 | -3.2 | 13.5 | -10.6 | x
O=C(Nc1ccc2nc(-c3ccco3)c(-c3ccco3)nc2c1)N1CCN(c2ccccn2)CC1 | -18.1 | -1.7 | 7.0 | 42.7* | 81.0* | -5.1 | 20.4
Cc1ccc2nc(SCC(=O)N/N=C/c3ccco3)cc(C)c2c1 | -5.7 | 3.4 | -57.3 | 1.7 | 68.9* | -0.2 | 49.9* | Diaphorase 10uM=66.5*;Diaph ctr 30uM=35.9
COc1ccc(OC)c(C=NNC(=O)c2ccccc2NS(=O)(=O)c2cccs2)c1 | 2.2 | 2.8 | 34.3* | -0.6 | -8.0 | -4.5 | x
CC/C(=N\Nc1ccc([N+](=O)[O-])cc1)c1ccccc1 | x | x | -23.2 | 3.7 | 73.8* | -7.0 | -15.3
CCc1c(-c2ccccc2Br)ncn1CCc1ccccc1OC | -5.5 | -6.1 | x | x | x | x | x
COc1ccc(Cn2cc(COC(=O)NCCc3c[nH]c4ccccc34)nn2)cc1 | -3.5 | -6.0 | x | x | x | x | x
COc1ccc2nc(N=Nc3ccc(N(C)C)cc3)sc2c1 | 5.5 | 10.5 | -23.4 | x | 13.9 | x | x
O=c1[nH]c2ccc(NS(=O)(=O)c3ccc(Cl)cc3)cc2[nH]1 | -0.6 | 0.8 | 1.7 | -2.3 | 63.5* | -1.8 | 1.8
COC(=O)[C@]12C[C@H](CC(=O)N3CCCC3)C(=O)N(CCC3=CCCCC3)C1=C[C@H](C(C)C)O[C@@H]2C1CC1 | 1.1 | 2.7 | x | x | x | x | x
COc1ccc(-c2cn3c(C)c(C(=O)N4CCCc5ccccc54)sc3n2)cc1 | 2.4 | 2.6 | -5.1 | -0.5 | 39.4 | -1.3 | x
COc1ccc(-c2cn3cc(C)ccc3n2)cc1OC | 2.9 | -2.9 | x | -5.4 | 61.4* | -4.6 | 42.7
O=C(Nc1cccc(F)c1)c1ccc(-c2ccccc2Cl)o1 | x | x | -4.5 | -1.5 | 78.8* | -9.2 | -6.9
CC1(C)CC(=O)C2=C(C1)NC(SCC(=O)Nc1ccccc1)=C(C#N)C21CCCCC1 | -2.7 | -5.5 | 14.1 | -0.9 | 17.0 | -6.4 | x
C[C@@H]1CN([C@@H](C)CN(C)C)C(=O)c2cc(NC(=O)Nc3ccccc3)ccc2O[C@@H](C)CCCCO[C@H]1CN(C)S(=O)(=O)c1ccc(F)cc1 | 0.9 | 0.7 | x | x | x | x | x
O=C(O)c1ccc(-n2cc(-c3cc4ccccc4oc3=O)[nH]c2=S)cc1 | 6.4 | -3.3 | x | x | 61.5* | x | 25.0
SMILES | GC-A act | NPR2 activator | Neddylation inh | APOBEC3A inh | PfG6PD inh | A3G deaminase | PfGluPho conf | others
COc1cc2c(cc1[N+](=O)[O-])-c1ccc([N+](=O)[O-])cc1C2=NNC(N)=S | x | x | -27.7 | x | 73.4* | x | 22.4
COc1cc(Cl)ccc1NC(=O)COc1ccccc1C(=O)N1CCN(c2ccc(O)cc2)CC1 | -1.8 | -0.7 | 0.3 | -2.3 | 68.4* | 6.5 | 41.6
CN(C)c1ccc(Cc2cc3c(O)ccc(O)c3cc(Cc3ccc(N(C)C)cc3)c2=O)cc1 | -33.8 | -8.4 | -17.9 | x | 113.3* | x | 83.5* | Diaphorase 10uM=11.1;Diaph ctr 30uM=3.7
N#Cc1c(SCC(N)=O)nc2c(c1-c1ccncc1)CCCC2 | -7.3 | -0.7 | 0.3 | 0.0 | 16.0 | -7.9 | x
CCOc1ccc(C(C)NC(=S)NC2CCCCC2)cc1OCC (stereo unspecified) | -5.3 | 3.6 | -1.4 | 0.1 | 6.2 | -5.5 | x
CCc1ccc(-c2cc(C(=O)N/N=C/c3c[nH]c4ccccc34)[nH]n2)cc1 | -8.4 | -8.0 | 37.2 | 4.9 | 17.4 | -2.3 | x
Clc1cccc(Cl)c1CNc1ccc(N2CCCC2)cc1 | -8.0 | -14.4 | x | -0.5 | 96.3* | 5.9 | 54.6* | Diaphorase 10uM=-1.3;Diaph ctr 30uM=-2.3
CCNC(=O)NC(=O)COC(=O)c1ccccc1SCC(=O)NC(=O)NCC | -6.0 | -0.4 | x | 1.1 | 59.4* | -1.6 | 32.3
Cc1cc2nc3c(=O)[nH]c(=O)[nH]c3nc2c([N+](=O)[O-])c1N | 6.7 | 5.9 | -51.5 | x | 49.8 | x | 39.9
COc1ccc(CCN2CC(O)=C(c3nc(C)cs3)C2=N)cc1OC | -7.1 | -9.0 | -0.4 | -1.0 | -3.1 | -4.0 | x
COc1ccc(OC)c(CCNC(=O)Cn2nc(C)c3c(C)n(-c4ccc(C)cc4)nc3c2=O)c1 | 3.7 | 0.3 | 2.2 | -3.2 | -8.9 | -4.7 | x
Cc1ccc(NC(=O)OCCCN2C(=O)CCC23CCC(C)CC3)cc1C (stereo unspecified) | -5.5 | -11.7 | x | x | x | x | x
COCCN(C(=O)COC(=O)c1cc(C)n(-c2ccccc2)c1C)c1c(N)n(Cc2ccccc2)c(=O)[nH]c1=O | 1.0 | 8.3 | 5.3 | -5.7 | -1.0 | -12.9 | x

Source: PubChem (Sanford-Burnham Center for Chemical Genomics)
